# From ChEMBL document CHEMBL3988442, “University of Dundee, Small-Polar-MMV Screening Library” (2021)
# Target: AMP-activated protein kinase, AMPK (Homo sapiens) (UniProt P54646+O43741+P54619+Q9UGJ0+Q9Y478+Q13131+Q9UGI9)
# Assay: AMP-dependent Kinase enzyme assay. An in vitro enzyme assay that detects ADP turnover that is directly proportional to AMPK activity. This uses naive AMPK that is activated during the assay with MK-8722
# Assay type: functional
# Design: scale not given: direction of the effect not stated beside the values
# Details: 30 µM
row,SMILES,Percent Effect
1,Cn1cnc(S(=O)(=O)N2CCCCc3ccccc32)c1,-0.149%
2,O=C(c1cncc(NCC2COc3ccccc3C2)n1)N1CCOCC1 (stereo not given),7.56%
3,Cn1cc(S(=O)(=O)N(Cc2ccc(F)cc2F)C2CC2)cc1C(N)=O,3.23%
4,Cc1nnc(CN(C)CC(=O)N2CCCN(C3CCCC3)CC2)n1C,-11.4%
5,Cc1nccn1CCN(C)C(=O)c1cn(CC2CCCCC2)nn1,9.45%
6,CCN(CC)c1ncccc1CNCc1ccc(-c2ccn[nH]2)s1,1.23%
7,CCOc1cc(NC(=O)N2CCOC3(CCC3)C2)ccc1C,-1.23%
8,Cn1ccnc1-c1cn(CCCc2nnc(N)s2)nn1,-15.1%
9,Cc1noc(C)c1CNC(=O)NCCC(=O)N1CCCc2ccccc21,-2.4%
10,CCCOc1ccc(Cl)cc1CNc1ncnc2oc(C)nc12,0.0102%
11,CCc1ccc(C(=O)NCC2CCCN2CC)o1 (stereo not given),0.975%
12,CN(Cc1cccc(OC(F)(F)F)c1)Cc1cnn(C)c1,-4.15%
13,CCn1nc(C)c(NC(=O)CN(C)C(C)c2ccon2)c1C (stereo not given),-1.21%
14,Cc1noc(OCC(=O)N2CCCCC2C)n1 (stereo not given),-1.69%
15,CNc1nc(C)c(C(=O)N2C[C@@H](C(=O)O)[C@H](C3CC3)C2)s1,3.27%
16,CCc1nnc(C(C)N2CCC(NC(=O)C3CCCCC3)CC2)o1 (stereo not given),2.87%
17,COC(=O)c1ccc(N(C(=O)c2cscn2)C(C)C)c(C)c1,-0.314%
18,COc1cccc(CCn2ccnc2-c2cn(C3CCNCC3)nn2)c1,-20.9%
19,Cc1cc(CN(CC(N)=O)CC(C)C)no1,-8.69%
20,CS(=O)(=O)CCCN1CCSCC1c1ccc(Cl)cc1 (stereo not given),-4.65%

row,SMILES,Percent Effect
1,O=c1c(CN2CCOCC2)coc2ccc(Cl)cc12,-2.73%
2,Cc1noc(C)c1CCc1nc(C2CCOC2)no1 (stereo not given),-7.75%
3,COCCCN1CC2(CCN(C(=O)c3ccc(=O)n(C)c3)CC2)CC1=O,9.31%
4,COC(=O)c1cccc(S(=O)(=O)NCC(c2ccco2)N2CCCC2)c1 (stereo not given),-6.45%
5,O=C(NCCNCc1cccc2c1OCCCO2)C1CCCC1,-0.551%
6,CCc1ccc(CCC(=O)N2CCC(=O)Nc3cccnc32)cc1,0.539%
7,CC1CN(CC(=O)NCCc2ccccc2)CCN1c1nccs1 (stereo not given),25.7%
8,CN(C)CCCC(=O)NC1CC(C)(C)Cc2nc(C(C)(C)C)ncc21 (stereo not given),8.49%
9,CNS(=O)(=O)c1c(C)sc2ccccc12,7.5%
10,c1ccc(Cc2noc(-c3ccc(NCC4COCCO4)nc3)n2)cc1 (stereo not given),8.79%
11,Cc1ccc(N2CC[C@@]3(O)CCN(S(C)(=O)=O)C[C@H]3C2)nn1,0.414%
12,CCNc1ncc(CN2CCOC(Cc3cccc(OC)c3)C2)cn1 (stereo not given),0.956%
13,Cc1ccc(F)c2c1CCCN2CC(=O)NC1CCS(=O)(=O)C1 (stereo not given),3.51%
14,CC1(C)COCCN1C(=O)Cc1cc(Cl)c2c(c1)OCCO2,10.7%
15,CC1CCCCN1C(=O)COc1nc(Cc2ccc(F)cc2)no1 (stereo not given),2.51%
16,Cc1ccc(C)c(CC(=O)NC2CCC(N3C(=O)CCC3=O)CC2)c1 (stereo not given),-3.29%
17,NC(=O)C(NC1CCN(CC2CCCCC2)CC1)c1ccccc1 (stereo not given),0.144%
18,Cc1ccc(OCCn2cnc3oc(C)c(C(=O)O)c3c2=O)cc1,15.5%
19,O=C(c1coc(COc2ccccc2F)n1)N1CCC[C@H]1CO,8.7%
20,O=C(NCc1ccco1)N1CCC(n2cc(-c3ccccn3)nn2)CC1,0.674%
